Measurements: PubChem BioAssay (EPA / NIEHS)
Results filed as inconclusive are left out. Calls of active or inactive are those of the source. The calls were made as follows: active = hit-call score of the fitted dose curve at least 0.9, where 1 is the maximum; inconclusive = response in the unintended direction; inactive = score below 0.9.

Assay: ATG_M_32_TRANS: Attagene TRANS-FACTORIAL HepG2 Assay for M32 Transcription Factor (Internal Marker) (AID 2282984)
Conditions: HepG2 Attagene TRANS M32 internal marker reporter
Protocol: ATG_TRANS is a cell-based, multiplexed-readout assay that uses HepG2, a human liver cell line, with measurements taken at 24 hours after chemical dosing in a 24-well plate.ATG_M_32_TRANS is one of 30 assay component(s) measured or calculated from the ATG_TRANS assay. It is designed to make measurements of mRNA induction, a form of inducible reporter, as detected with fluorescence intensity signals by Reverse transcription polymerase chain reaction (RT-PCR) and Capillary electrophoresis technology.Data from the assay component ATG_M_32_TRANS was analyzed into 1 assay endpoint. This assay endpoint, ATG_M_32_TRANS, was analyzed in the positive analysis fitting direction relative to DMSO as the negative control and baseline of activity. Using a type of inducible reporter, measures of mRNA for gain-of-signal activity can be used to understand the background control at the transcription factor-level as they relate to the gene . Furthermore, this assay endpoint can be referred to as a secondary readout, because this assay has produced multiple assay endpoints where this one serves a background control function. To generalize the intended target to other relatable targets, this assay endpoint is annotated to the background measurement intended target family, where the subfamily is internal marker.
Human liver HepG2 cells are transiently transfected with multiple reporter transcription units (MRTUs) in 6-well plates using FuGene 6 reagent (Roche; 3 ml FuGene/1 mg DNA). The MRTU constructs are regulated by a cis-regulating element (promoter). […] A major difference between the CIS and TRANS system is that in CIS activities of endogenous TFs are measured, whereas the TRANS assay evaluates changes in activities of exogenous, chimeric NR-Gal4 proteins. […] At the end of 24 hour incubation, total RNA was isolated using TriZol reagent (Invitrogen). The isolated RNA is then reverse-transcribed using oligo(dT) primer and Mo-MLV reverse transcriptase (Invitrogen) with DNAse I (Ambion) treatment for 30 min. The one-tenth of the produced cDNA was amplified by PCR using Taq DNA polymerase (Invitrogen) and two reporter sequence-specific primers. The PCR products were fluorescently labeled by primer extension with 6-arboxyfluorescein (6-FAM) 5'-labeled reporter sequence-specific primer (2 min at 95 C, 20 s at 68 C and 10 min at 72 C) and these products were digested with 5U of HpaI (New England Biolabs) for 2h at 37 C. The fragments were purified using Qiaquick PCR columns (Qiagen), analyzed on an ABI 3130xL genetic analyzer (Applied Biosystems) with peak positions identified by using a set of X-rhodamine (ROX)-labeled MapMarker1000 molecular weight standards (BioVentures). The raw capillary electrophoresis data was processed using Attagraph software (Attagene).

Row | SMILES | outcome
1 | O=C(O)C(F)(F)C(F)(F)C(F)F | inactive
2 | FC(F)(F)C(F)(F)C(F)(F)C(F)(F)C(F)(F)CCI | inactive
3 | CCN(CC)c1ccc2c(C)cc(=O)oc2c1 | inactive
4 | CCCCNc1ccccc1 | inactive
5 | OC[C@@H](O)[C@@H](O)[C@H](O)[C@@H](O)CO | inactive
6 | O=P(O)(O)OCCC(F)(F)C(F)(F)C(F)(F)C(F)(F)C(F)(F)C(F)(F)F | inactive
7 | O=C(C=Cc1ccccc1)OCC=Cc1ccccc1 | inactive
8 | Nc1ccc(Oc2cccc(Oc3ccc(N)cc3)c2)cc1 | inactive
9 | O=C(CC(=O)C(F)(F)C(F)(F)F)C(F)(F)F | inactive
10 | OCC(F)(F)C(F)(F)C(F)(F)C(F)F | inactive
11 | OCC(F)(F)C(F)(F)C(F)(F)F | inactive
12 | O=C(Cl)C(F)(F)C(F)(F)C(F)(F)C(F)(F)C(F)(F)C(F)(F)C(F)(F)C(F)(F)F | inactive
13 | C#C[C@]1(O)CC[C@H]2[C@@H]3CCc4cc(OC)ccc4[C@H]3CC[C@@]21C | inactive
14 | O=C(O)C(F)(F)C(F)(F)C(F)(F)F | inactive
15 | CO[Si](OC)(c1ccccc1)c1ccccc1 | inactive
16 | CCCCCCCCC(F)(F)C(F)(F)C(F)(F)C(F)(F)C(F)(F)C(F)(F)F | inactive
17 | OCCCC(F)(F)C(F)(F)C(F)(F)C(F)(F)C(F)(F)C(F)(F)C(F)(F)F | inactive
18 | CC/C=C\CCOC(C)=O | inactive
19 | FC(F)(F)C(F)(F)C(F)(F)C(F)(F)C(F)(F)C(F)(F)C(F)(F)I | inactive
20 | c1ccc(B(c2ccccc2)c2ccccc2)cc1 | inactive

Row | SMILES | outcome
21 | CC(C)c1ccccc1N | inactive
22 | FC(F)(I)C(F)(F)C(F)(F)C(F)(F)I | inactive
23 | O=C(O)C(F)(F)C(F)(F)OC(F)(F)F | inactive
24 | O=C(O)C(F)(F)C(F)(F)C(F)(F)C(F)(F)C(F)(F)C(F)(F)C(F)(F)C(F)(F)C(F)(F)C(F)F | inactive
25 | Cc1ccc(S(=O)(=O)OCC(F)(F)C(F)(F)C(F)(F)C(F)(F)C(F)(F)C(F)F)cc1 | inactive
26 | CCC(=O)OCCc1ccccc1 | inactive
27 | O=C(O)C(F)(F)C(F)(F)C(F)(F)C(F)(F)C(F)(F)C(F)(F)C(F)(F)C(F)(F)C(F)(F)C(F)(F)C(F)(F)C(F)(F)F | inactive
28 | CCCCC(CC)COP(=O)(O)OCC(CC)CCCC (stereo not given) | inactive
29 | O=C(O)C(F)(F)C(F)(F)C(F)(F)C(F)(F)C(F)(F)C(F)(F)C(F)(F)C(F)(F)C(F)(F)C(F)(F)C(F)(F)C(F)(F)C(F)(F)F | inactive
30 | CC(=O)Nc1ccc(N=Nc2cc(C)ccc2O)cc1 | inactive
31 | O=C(OCCOCCOCCOC(=O)c1ccccc1)c1ccccc1 | inactive
32 | O=C(O)C(F)(OC(F)(F)C(F)(OC(F)(F)C(F)(F)C(F)(F)F)C(F)(F)F)C(F)(F)F (stereo not given) | inactive
33 | FC1CC(F)(F)C(F)(F)C1(F)F (stereo not given) | inactive
34 | OCC(F)(F)C(F)(F)C(F)(F)C(F)(F)C(F)(F)C(F)F | inactive
35 | FC(F)(F)C(F)(F)C(F)(F)C(F)(F)C(F)(F)C(F)(F)C(F)(F)Br | inactive
36 | CS(C)(=O)=O | inactive
37 | CCO[Si](CCC(F)(F)C(F)(F)C(F)(F)C(F)(F)C(F)(F)C(F)(F)F)(OCC)OCC | inactive
38 | C=CC/C=C/C/C=C/C/C=C/C | inactive
39 | O=C(O)C(F)(F)C(F)(F)F | inactive
40 | CN(C)Cc1ccccc1O | inactive
